# Screening results as filed in PubChem.
# Only some compounds are listed: those with a hit (about 18% of all), similar ones and a draw of the others.
# TDP1 cell noCPT = qHTS for Inhibitors of human tyrosyl-DNA phosphodiesterase 1 (TDP1): qHTS in cells in absence of CPT; DT40 Tdp1-/- hTDP1 cells, no CPT, ATP luminescence, 48 h; Potency, µM (highest dose often 46.2 µM), usual class: inhibitors; actives 15% (n = 420,000); AID 686978, 2013; note: nearly all actives have a fitted effect of over 55% in size
#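 Seeded 400 DT40-hTDP1 cells/well (vehicle DMSO, no 20 nM CPT); pinned compounds; ≥48 hr at 37 °C; CellTiter-Glo luminescence as viability measure.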
# LDHA block = qHTS assay for inhibitors of human lactate dehydrogenase; L-lactate dehydrogenase A chain (Homo sapiens), P00338; purified LDHA, NADH/diaphorase-resazurin fluorescence; active compounds read low; activity change, % (values are at about 110 or 230 µM); actives 0.15% (n = 480,000); AID 1347041, 2019; in the data active = activity change below about -30%; inconclusive = mostly about -25% to -30%
#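 Enzyme activity of human lactate dehydrogenase 5 (2 nM; 0.06 mM NADH, 0.2 mM pyruvate, 5 min, RT) is measured via a resazurin/diaphorase fluorescence readout of residual NADH.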
# RORg inh = qHTS for inhibitors of ROR gamma transcriptional activity; Nuclear receptor ROR-gamma (Mus musculus), P51450; Drosophila S2 Gal4-RORgamma UAS-luciferase reporter, 20 h; Potency, µM (doses to about 53.6 µM), hits mostly inhibitors; actives 5.4% (n = 310,000); AID 2551, 2010; note: nearly all actives have a fitted effect of over 60% in size
# Target sequence (P51450 whole entry, looked up, the tested form may be a part): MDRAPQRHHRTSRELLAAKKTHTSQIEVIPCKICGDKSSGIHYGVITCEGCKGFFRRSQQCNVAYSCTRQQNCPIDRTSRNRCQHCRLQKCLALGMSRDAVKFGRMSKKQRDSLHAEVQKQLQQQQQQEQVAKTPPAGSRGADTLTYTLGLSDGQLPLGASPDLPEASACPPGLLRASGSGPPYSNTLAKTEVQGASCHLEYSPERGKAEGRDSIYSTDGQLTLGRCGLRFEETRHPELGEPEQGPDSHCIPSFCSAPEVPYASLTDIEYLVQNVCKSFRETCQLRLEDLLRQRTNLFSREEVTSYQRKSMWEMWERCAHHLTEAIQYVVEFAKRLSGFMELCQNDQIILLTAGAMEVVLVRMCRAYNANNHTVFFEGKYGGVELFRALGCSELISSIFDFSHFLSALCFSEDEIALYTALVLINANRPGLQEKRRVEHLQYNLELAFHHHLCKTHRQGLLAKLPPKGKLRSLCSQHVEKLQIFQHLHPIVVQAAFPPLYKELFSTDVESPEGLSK
#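 Compounds are pin-transferred onto Drosophila Schneider cells expressing a copper-inducible Gal4–ROR gamma transactivation domain fusion. After 1 hr, copper sulfate is added to 700 uM final; luciferase is read 20 hr later.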
# DT40 TDP1 CPT = qHTS for Inhibitors of human tyrosyl-DNA phosphodiesterase 1 (TDP1): qHTS in cells in presence of CPT; chicken DT40 Tdp1-/-;hTDP1 cells + 20 nM CPT, ATP luminescence, 48 h; Potency, µM (highest dose often 46.2 µM), usual class: inhibitors; actives 12% (n = 420,000); note: nearly all actives have a fitted effect of over 55% in size
#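 Chicken DT40 Tdp1-/- cells complemented with human TDP1, 400 cells/well, exposed to compounds plus 20 nM camptothecin for at least 48 h at 37 C; viability read as ATP content by CellTiter-Glo luminescence.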
# VP16 counter = VP16 counterscreen qHTS for inhibitors of ROR gamma transcriptional activity. Drosophila S2 Gal4-VP16 UAS-luciferase, luminescence, 20 h. Potency, µM (series often up to 53.6 µM), usual class: inhibitors. actives 3.5% (n = 310,000);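 note: Gal4-VP16 expression switched on by copper sulfate through the metallothionein promoter; nearly all actives have a fitted effect of over 50% in size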
# IL-1B inflam inh = qHTS for Inhibitors of Inflammasome Signaling: IL-1-beta AlphaLISA Primary Screen. THP-1 LPS/ATP IL-1B secretion, AlphaLISA, 16 h; active compounds read low. activity change, % at 57.5 µM. actives 4.7% (n = 360,000); in the data active = activity change below about -50%; inconclusive = mostly about -30% to -49%
#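 Secreted IL-1B measured by AlphaLISA bead assay after 16 h compound exposure of THP-1 cells; compounds (final up to 57.5 uM) added 1 h before LPS (250 ng/mL) and ATP (1.25 mM) stimulation; lower signal means less secretion.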
# Hits are given with their value; - = inactive; ? = inconclusive; . = no result shown; [ ] = dose if it differs, or a comment. Unless noted, calls come from the whole dose curve; as a rule, active = well fitted curve in the direction sought with a large enough effect; inconclusive = small, poorly fitted or top-dose-only effect, or another doubt; inactive = no such curve, though single readings can be large; an effect the other way counts as inactive or inconclusive.
SMILES,TDP1 cell noCPT,LDHA block,RORg inh,DT40 TDP1 CPT,VP16 counter,IL-1B inflam inh
CCC(=O)Oc1c(Sc2ccc(Cl)cc2)c(C)nn1-c1ccccc1,0.52µM,-,.,?,.,.
CC(=O)c1ccc2noc(-c3ccccc3)c2c1,-,-,?,-,-,?
Cc1ccccc1-n1ncc2c(SCC(=O)N3c4ccccc4CC3C)ncnc21 (stereo not drawn),20µM,-,-,29.1µM,-,-91.8
Cc1ccc(COc2ccc(/C=N/O)cc2)cc1,?,-,8.9µM,-,?,-
COc1cc(/C=N/NC(=O)C(=O)/C=C2\NC3(CCCC3)Cc3ccccc32)ccc1O,?,-,?,?,?,-
Cc1ccc(Nc2c(-c3ccccn3)nc3ccc(Br)cn23)cc1,20.6µM,-,.,9.2µM,.,.
COc1ccc(Cl)cc1NC(=O)CN(C)C(C)C(=O)NC(=O)NC1CCCCC1 (stereo not drawn),18µM,-,.,?,.,?
CCC(=O)Oc1ccc2oc(=O)c(-c3ccc(OC)cc3)c(C)c2c1,.,-,.,.,.,.
CSc1c(SCc2ccccc2)cnn(-c2ccccc2)c1=O,?,-,?,?,?,-98
Cc1ccc(-c2csc(NC(=O)c3c(C)noc3C)n2)s1,4.11µM,-,.,5.17µM,.,-
Clc1cccc(-c2nn3c(-c4ccc5ccccc5n4)nnc3s2)c1,.,-,.,.,.,.
O=C(Cc1cccs1)Nc1cccc(-c2nnc(-c3ccco3)o2)c1,12µM,-,-,16µM,-[10 µM],?
N#C/C(=C\c1ccc(OCc2ccccc2)cc1)C(=O)Nc1nc2c(s1)CCN(Cc1ccccc1)C2,20.6µM,-,?,23.1µM,-,-
COc1ccc(NC(=O)Cc2nnc(SCC(=O)c3ccccc3)n2C)cc1,-,-,-,-,-,-
CCCc1c(C(=O)N/N=C(\C)c2ccccc2O)nnn1-c1nonc1N,8.2µM,-,.,8.2µM,.,-
Cc1nn(Cc2ccccc2)c(C)c1NC(=O)CSc1n[nH]c(C)c1[N+](=O)[O-],?,-,-,?,-,-
COc1ccc2nc(C)c(C(=O)Nc3ccc4ccccc4n3)cc2c1,.,-,.,.,.,.
CC(C)OCCCN1C(=O)c2[nH]nc(-c3ccccc3O)c2C1c1cccc(Cl)c1 (stereo not drawn),23.1µM,-,?,18.4µM,?,?
C=CC[C@@H](Cc1ccc(F)cc1)C(=O)OC[C@H]1CCCN1C(=O)[C@@H](CC=C)CC(=O)N[C@@H](CO)Cc1ccccc1,11.6µM,-,.,11.6µM,.,-
COc1ccc(Nc2nc3ccccc3nc2NS(=O)(=O)c2ccccc2)c(OC)c1,.,-,.,.,.,.
CCOC(=O)CSc1nnc(C2CCCCC2)n1C,-,-,-,-,-,-
Nc1ccccc1C1CC1,.,-,.,.,.,.
O=C(Nc1ccnn1Cc1cccs1)c1cccc(S(=O)(=O)N2CCCC2)c1,.,-,.,.,.,.
Cc1ccc(C(=O)N2CCN(c3cccc(Cl)c3)CC2)cc1C,26µM,-,-,?,-,-
NC(=O)CC(NC(=O)c1cccc(Br)c1)c1ccc(N2CCN(c3ccc(F)cc3)CC2)c([N+](=O)[O-])c1 (stereo not drawn),13µM,-,?,23µM,?,-
Clc1ccc(CO/N=C/c2ccc(OCc3ccccc3)cc2)c(Cl)c1,.,-,.,.,.,.
COc1ccccc1C(=O)Nc1cc2c(cc1N1CCCCC1)n(C)c(=O)n2C,13µM,-,.,5.8µM,.,.
CCCCn1c(C(C)O)nc2ccccc21 (stereo not drawn),-,-,-,-,-,-
CC(=O)Nc1ccc2c(c1)OCCO2,-,-,-,-,-,-
